Screen size: about 340,000 compounds; about 1,000 (0.29%) were called active.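 The calls were made as follows: active = fluorescence-ratio B-score plate-corrected deviation score at least 3 library SD below zero, with starting fluorescence score within 5 deviations; inactive = the rest.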 The entries come from a sample that favours actives as a whole.

Sequence of Anoctamin-1 (Mus musculus) (Q8BHY3 whole entry, looked up): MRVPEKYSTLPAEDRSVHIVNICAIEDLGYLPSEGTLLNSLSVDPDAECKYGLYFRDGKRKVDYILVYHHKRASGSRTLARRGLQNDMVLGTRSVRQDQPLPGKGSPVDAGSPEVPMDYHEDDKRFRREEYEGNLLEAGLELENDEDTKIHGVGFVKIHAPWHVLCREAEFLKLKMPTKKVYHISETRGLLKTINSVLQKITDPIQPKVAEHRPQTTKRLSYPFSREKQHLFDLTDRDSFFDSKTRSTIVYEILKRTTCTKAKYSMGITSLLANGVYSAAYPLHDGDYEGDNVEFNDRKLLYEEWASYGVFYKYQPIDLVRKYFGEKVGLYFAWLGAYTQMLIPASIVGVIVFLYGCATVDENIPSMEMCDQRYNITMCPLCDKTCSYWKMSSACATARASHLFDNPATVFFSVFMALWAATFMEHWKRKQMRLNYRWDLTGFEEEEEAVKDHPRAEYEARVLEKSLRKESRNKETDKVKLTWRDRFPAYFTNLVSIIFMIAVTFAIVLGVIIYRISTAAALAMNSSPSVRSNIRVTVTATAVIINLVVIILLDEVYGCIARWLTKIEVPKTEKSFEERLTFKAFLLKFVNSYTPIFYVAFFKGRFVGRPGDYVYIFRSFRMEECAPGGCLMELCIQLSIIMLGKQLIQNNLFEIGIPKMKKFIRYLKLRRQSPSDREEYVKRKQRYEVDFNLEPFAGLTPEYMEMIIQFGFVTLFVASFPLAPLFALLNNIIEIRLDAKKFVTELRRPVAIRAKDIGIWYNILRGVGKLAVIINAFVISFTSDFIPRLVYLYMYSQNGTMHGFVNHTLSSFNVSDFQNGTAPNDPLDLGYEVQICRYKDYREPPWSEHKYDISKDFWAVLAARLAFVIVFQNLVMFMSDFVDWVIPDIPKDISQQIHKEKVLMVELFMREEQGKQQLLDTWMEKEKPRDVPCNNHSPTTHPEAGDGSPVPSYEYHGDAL

The assay addresses Anoctamin-1 (Mus musculus) (UniProt Q8BHY3). Kind of assay: mouse ANO1 channel activation – cell-based, HTS, primary screen (AID 623877).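 As to B-score: channel opened by trigger with iodide after compound preincubation; score built on the fluorescence ratio of max minus min over baseline; more negative score means more quench and so TMEM16A activation or potentiation.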 The conditions noted are these: HEK293 TMEM16A/YFP-H148Q/I152L, iodide quench fluorescence, at 10 µM; active compounds read low.
Consider `Cc1nc2ccccn2c1P(=S)(N1CCCCC1)N1CCCCC1`, for which the B-score is -9.49 (active).

Consider `CC1C(=O)OC2CCN3CC=C(COC(=O)C(C)(O)C1(C)O)C23` (stereo not given), for which the B-score result was “inactive”.

On to `COc1ccc(C(=O)C2CN(C)CC2C(=O)c2ccc(OC)cc2)cc1` (stereo not given), for which the B-score result is “inactive”.

In the case of `C=Cn1ccnc1P(=S)(c1cc(N(CC)CC)ns1)c1nccn1C=C`, the B-score result was “inactive”.

Turning to `Cc1cc2ccccn2c1C(C[N+](=O)[O-])c1c(F)cccc1Cl` (stereo not given), the B-score result is “inactive”.

On to `Cc1cc(C)cc(NC(=S)NC2CC3CCCC(C2)N3Cc2cccs2)c1` (stereo not given), for which the B-score result was “inactive”.

As to `CC(=O)C1(O)CCC2C3CCC4=C(Cl)C(=O)CCC4(C)C3CCC21C` (stereo not given), the B-score is -5.25 (active).

Consider `O=C(CSC1c2ccccc2-c2ccccc21)N/N=C/c1ccccc1`, for which the B-score result was “inactive”.

With `Cc1nn(Cc2ccccc2Cl)c(Cl)c1C(=O)OC(C(=O)NC(N)=O)C(C)C` (stereo not given), the B-score result is “inactive”.

Regarding `CCN(CC)P(=O)(Oc1cccc(C)c1)N(CC)CC`, the B-score result is “inactive”.

The values above are taken from PubChem BioAssay AID623877 (Johns Hopkins Ion Channel Center, 2012).
